{"source": "the supplement of paper PMC12632987", "binders": {"B1": {"name": "traf2_out_13_95_1086 (protein)", "chain": "SKEVNEKIMEIADEMMEQILATLDALAKQVAGDPELAAAVAEARRLAETRGVNEAIHKLRELAKANPEHAELLNAAIAEIEAIKKEASKKISELLKEEEE"}, "B2": {"name": "traf2_out_6_3_2525 (protein)", "chain": "SSESLRKDARKVLENMGITTAEQLLTLVTAEVNAVKKVASRPDFDRADVAGLRSVLALTRAMVEVAYEELPSVTEADKAEALALIADAEALVEAKAKELE"}, "B3": {"name": "traf2_out_3_89_2280 (protein)", "chain": "SMEEEEKIKEARENIETWIRGLRKSTRRVAEEMRKEGASLETIKGLIDSSATALLEAFKISLKDKGFDEETIEELVEEAKEELEKIREELKEEAEKAYEE"}, "B4": {"name": "traf2_out_13_95_1091 (protein)", "chain": "SKEVAEKINKIADEMLDKSLALLEKLLKIAEEKGKAVEEIKEAIDLAEYRSINEAIHKLEELAKKYPEFKEELEATIKEIRAIKREAGRKVAEILKEEKE"}, "B5": {"name": "traf2_out_13_95_1106 (protein)", "chain": "SAETAEKIMEIADEMLDKVEELLEKLLEIAKKKGKLEEEIQEALHLARYRSINEAIHLLKELAKKYPEFKEELEETIEKIEELIREAGRKVAEILKEEKE"}, "B6": {"name": "traf2_out_13_95_1104 (protein)", "chain": "SAETAEKIMKIADEMLDKVEKILEELLKIAKEKGKLEEEIKEALHLARYQSINEAIHKLKELAKKYPEFKEELEAAIKEIEALKKEAGRKVAEILKEEKK"}, "B7": {"name": "traf2_out_20_38_2033 (protein)", "chain": "SEEEEEKRRLEEAIEVANEAYDKYSARVAAWKAAGKTVEEIAEEAKEEVRRLLTEAGLEEEAEILIEDIDRALSSPEAERLIVRILARAEALVYQKKVNE"}, "B8": {"name": "traf2_out_11_104_646 (protein)", "chain": "LTREQAREFNDFAMEANDKAKELLQEVADFLESRGHEEEAAKVRAELAHPGSGVSTFKNLLEELLPKLDEESRAVAEKAIKELEELQKKVSDKLNELEKK"}, "B9": {"name": "traf2_out_20_3_2054 (protein)", "chain": "EELLKELEEEEKKLRELIEEIEKLVDPETAEELREALERVEKARKEGLEEYLVALSELRRLLLRLAEEARAAGKEEVAALLEEAAEAAQRAMNIVMKIIE"}, "B10": {"name": "traf2_out_18_117_1796 (protein)", "chain": "SELEKLQEEFEKTLKEFEEELEEAQRVATKLIEKYPKQLPEEAMDAIVEFGEVKRRVQQLVQEAKAHPNDVEKQKKLVEELKKLLEEMKEIKKKLEEILK"}, "B11": {"name": "traf2_out_11_155_685 (protein)", "chain": "EEKQKINNELVDKISEIADKAKAEARAIAAATAAAHPEAAAALAATLEASAGFGLSSFLGRLAATFRALGLADAAAQVEALRAQAQKEMNAAVKEAEEKL"}, "B12": {"name": "traf2_out_11_169_804 (protein)", "chain": "EEAEKNREINDFALELNDEAVARLEEAALALAREAGLDPEEVRAIFEAHKGKSLSAVAAALIRHFRERGAEAAAEAVLALYEELKEEINKKMTEKIKELE"}, "B13": {"name": "traf2_out_18_3_1946 (protein)", "chain": "SEEERKKYSEKLDEVFDDTGAEILARARALVAEDPRFQPALDAIEAIAARGPRPATMANTLIDALRALGYEEEAAAVEEYYSEKAKEASELIKKYEEAIK"}, "B14": {"name": "traf2_out_17_178_1710 (protein)", "chain": "SKAEARATISAATDRMIDLAEAAAAELLAIAEAEGDLSPEELAELRRARRLGSARTTLALMRRAIPKLKSAERVQALLDRFEAEYAALAKEIAAALEKYE"}, "B15": {"name": "traf2_out_17_178_1731 (protein)", "chain": "SREEILKKISEKADELLDTNKEAMDELRKIAEKEGVLTPELREKLDAVHRNANLYALEEVFDEVIEKTKSKEEVEKLKEETSKKMRELNKEIQALVEELE"}, "B16": {"name": "traf2_out_6_156_2382 (protein)", "chain": "DIEKILEEAKKKIEELIKKLSKAPESKKIRYINEIAGTVYRALQKLRDLGASLEELKEFTEEIKKFVEEQLEKYGLDESTKNLILSSINAVGEVALREAA"}, "B17": {"name": "traf2_out_20_3_2262 (protein)", "chain": "DELRAKAEAALAEAEALLAELAPRLPAADAARLQELLDAAKAAFATDLRDALVYLSELRRLALALAEEARAAGDAALAAALEALADAVGRAANYVYKIIE"}, "B18": {"name": "traf2_out_20_38_2004 (protein)", "chain": "SEEEEEEKRLEKIIQAANDALDAWEARFAALKAEGKSVEEIAEIAKEEIRRLLTAAGLEEEAEELVAQVDLVLDSPDAERLIARILARAAALVTQKKLQE"}, "B19": {"name": "traf2_out_20_38_2006 (protein)", "chain": "SEEEEEEKRLQKIIDAANEELDRWEKEIEELRAEGKSVEEIAEIAKKRIREMLTAAGLEEEAEELIAQVDTVLDSPDAERAIARILARAAALVTQKKLQE"}}, "note": "In all, about 1,800 sequences were measured (“median log2 fold change of GCK-ALFA target abundance (FLAG IP / Myc IP barcode read proportion)”: median about 0.14, lowest 2% from about -0.84 on). Only a selection was taken, and the lowest values are over-represented in it overall.", "data": [{"molecular_target": "T1, TRAF2, Q12933", "T1 chain": "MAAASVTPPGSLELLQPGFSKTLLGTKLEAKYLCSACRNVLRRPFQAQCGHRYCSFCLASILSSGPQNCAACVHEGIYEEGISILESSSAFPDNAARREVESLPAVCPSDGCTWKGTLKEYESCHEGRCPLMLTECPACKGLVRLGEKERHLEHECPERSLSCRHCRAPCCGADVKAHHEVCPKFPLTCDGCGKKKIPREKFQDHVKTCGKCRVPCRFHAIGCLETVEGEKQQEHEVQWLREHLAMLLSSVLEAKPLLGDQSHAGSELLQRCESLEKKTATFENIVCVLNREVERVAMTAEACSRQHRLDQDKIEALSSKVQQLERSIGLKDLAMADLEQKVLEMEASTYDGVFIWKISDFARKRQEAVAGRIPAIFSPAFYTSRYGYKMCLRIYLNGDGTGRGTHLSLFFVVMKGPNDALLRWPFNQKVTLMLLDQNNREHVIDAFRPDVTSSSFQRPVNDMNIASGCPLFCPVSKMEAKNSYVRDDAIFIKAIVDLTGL", "assay": "median log2 fold change of GCK-ALFA target abundance (FLAG IP / Myc IP barcode read proportion) (log2 ratio); each designed protein is fused to an ALFA-tag nanobody in HEK293 cells to bring the named protein to FLAG-tagged glucokinase (GCK); Myc marks an untargeted standard; higher = target protein stabilised (more abundant)", "settings": "target protein: 3xFLAG-MCP-GCK-ALFA reporter; HEK293 landing pad (RPLP)", "method": "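LABEL-seq trans screen in HEK293 landing-pad cells. Each de novo designed 100-aa effector handle, binding the indicated effector (E3 ligase, DUB or autophagy protein), is fused to a constant NbALFA target handle and induced with 2 ug/mL doxycycline. A FLAG-MCP-GCK-ALFA target and a Myc-MCP standard reporter were transfected, and after 48 h circRNA barcodes were recovered by anti-FLAG and anti-Myc IP and sequenced. The value is the median across barcodes (at least 3 per design) of log2(FLAG/Myc read-proportion ratio), with the two transfection replicates pooled. Negative values mean degradation and positive values mean stabilisation of the target.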", "values": [{"binder": "B1", "median log2 fold change": -0.0311}, {"binder": "B2", "median log2 fold change": -0.025}, {"binder": "B3", "median log2 fold change": 0.0329}, {"binder": "B4", "median log2 fold change": -0.417}, {"binder": "B5", "median log2 fold change": -0.553}, {"binder": "B6", "median log2 fold change": -0.841}, {"binder": "B7", "median log2 fold change": -0.971}, {"binder": "B8", "median log2 fold change": 0.185}, {"binder": "B9", "median log2 fold change": 0.588}, {"binder": "B10", "median log2 fold change": 0.186}, {"binder": "B11", "median log2 fold change": 0.177}, {"binder": "B12", "median log2 fold change": 0.243}, {"binder": "B13", "median log2 fold change": 0.267}, {"binder": "B14", "median log2 fold change": -0.136}, {"binder": "B15", "median log2 fold change": 0.639}, {"binder": "B16", "median log2 fold change": 0.0808}, {"binder": "B17", "median log2 fold change": 0.219}, {"binder": "B18", "median log2 fold change": -1.04}, {"binder": "B19", "median log2 fold change": -0.29}]}]}
